TRPV1 potentiator: potentiators of human vanilloid receptor 1 (TRPV1). potentiation, % at 8.33 µM. TRPV1-expressing cells, Fluo-8 calcium influx, capsaicin EC20 potentiation. 320,000 compounds, 0.02% hits. Q8NER1; in the data active = potentiation above about 80%; inconclusive = between about 30% and that limit; note: 0% is about no effect
Target sequence (Q8NER1 whole entry, looked up): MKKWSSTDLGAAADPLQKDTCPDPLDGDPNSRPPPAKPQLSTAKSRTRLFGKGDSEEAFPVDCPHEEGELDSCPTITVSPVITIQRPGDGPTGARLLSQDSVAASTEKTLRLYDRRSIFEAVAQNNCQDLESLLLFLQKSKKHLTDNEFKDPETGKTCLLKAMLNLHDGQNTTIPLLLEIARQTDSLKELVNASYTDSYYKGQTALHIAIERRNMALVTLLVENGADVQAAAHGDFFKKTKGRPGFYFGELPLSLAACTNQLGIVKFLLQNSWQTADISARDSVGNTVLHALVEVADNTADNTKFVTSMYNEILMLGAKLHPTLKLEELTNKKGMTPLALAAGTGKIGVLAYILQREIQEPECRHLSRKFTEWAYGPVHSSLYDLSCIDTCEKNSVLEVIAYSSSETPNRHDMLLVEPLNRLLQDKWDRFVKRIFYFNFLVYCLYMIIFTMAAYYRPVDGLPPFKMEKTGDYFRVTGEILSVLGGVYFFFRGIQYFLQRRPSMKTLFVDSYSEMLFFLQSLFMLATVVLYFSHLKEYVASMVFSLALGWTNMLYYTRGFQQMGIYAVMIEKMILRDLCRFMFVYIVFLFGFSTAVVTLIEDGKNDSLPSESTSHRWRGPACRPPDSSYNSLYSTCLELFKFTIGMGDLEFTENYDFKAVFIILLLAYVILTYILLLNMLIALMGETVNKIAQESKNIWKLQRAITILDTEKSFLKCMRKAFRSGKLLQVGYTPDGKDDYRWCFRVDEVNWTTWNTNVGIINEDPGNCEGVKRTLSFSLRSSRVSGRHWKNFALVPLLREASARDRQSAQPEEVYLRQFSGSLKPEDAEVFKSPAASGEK
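Fluo-8 calcium influx in TRPV1-expressing cells, kinetic read (ex 480/em 520 nm). Compound added and read 3 min for agonist activity, followed by capsaicin at EC20 final and 2 min further read for enhancement.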
AT treatment: potential ataxia-telangiectasia treatments restoring KAP-1 phosphorylation; Potency, µM (titrated, usually from 57.5 µM), for inactives: at the top dose activation, most hits filed as activators; F2112 A-T fibroblasts, KAP-1 phosphorylation AlphaLISA; neocarzinostatin DNA damage 30 min before lysis; 320,000 compounds, 0.19% hits; note: potency is the fitted concentration of half-maximal effect; % of control where 0% means no effect; nearly all actives have a fitted effect of over 45% in size
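ATM-like activity read as KAP-1 phosphorylation via AlphaLISA donor/acceptor antibody pairs after lysis and 6 hr at 25C. Cells were ATM-null patient fibroblasts (F2112, hTERT), dosed 60 min, then exposed to the DSB inducer NCS for 30 min.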
PTAP TSG101 blk: blocks PTAP/TSG101 interaction to inhibit HIV-1 budding | Potency, µM (titrated, usually from 115 µM), inactives show at the top dose activity change, negative = inhibition, hits mostly inhibitors | AID 493005 | Fluorescence polarization, FITC-PTAP peptide / Tsg101 binding | 340,000 tested, under 10 active; active = well fitted inhibition curve with a large enough effect in the main read-out, with a control signal flat, not every such curve was filed as active; inconclusive = small, poorly fitted or top-dose-only effect, or effect the other way, or a change in a side signal; inactive = no such curve, though single readings can be large or run the other way; note: potency is the fitted concentration of half-maximal effect; % of control where 0% means no effect
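Fluorescence polarization binding of Tsg101 binding domain (10 uM final) to FITC-labeled PTAP peptide (50 nM final) in HEPES pH 7.5 buffer with NaCl, Tween 20, EDTA, TCEP. Compounds added before peptide; binding 20 min at RT.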
ASM inhibitor: blocks human secretory acid sphingomyelinase | placental ASM, HMU-PC fluorogenic substrate, 60 min | Potency, µM (doses to about 57.5 µM), without a hit: top-dose activity change, negative = inhibition, actives largely listed as inhibitors | P17405 | 340,000 compounds, 0.006% hits | AID 504937; note: potency is the fitted concentration of half-maximal effect
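Steps: dispense placental human ASM, pin compound, wait 10 min at room temperature, add HMU-PC0 substrate at 9 uM final, incubate 60 min at 37 °C, add stop solution raising pH to 10, read fluorescence.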
TRPV1 ag: activates the human vanilloid receptor TRPV1 | AID 540275 | activation, % at 8.33 µM | Q8NER1 | TRPV1-expressing cells, Fluo-8 calcium influx, agonist mode | 320,000 compounds, 0.19% hits; in the data active = activation above about 80%; inconclusive = between about 30% and that limit; note: 0% is about no effect
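Fluo-8 calcium influx in TRPV1-expressing cells, kinetic read (ex 480/em 520 nm). Compound added and read 3 min for agonist activity, followed by capsaicin at EC20 final and 2 min further read for enhancement.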
Numbers without * were called inactive; i = inactive; u = inconclusive; x = not tested or not shown; [ ] = another dose, or the depositor's remark. Most compounds without a hit are left out; they make up all but 0.37% or so of the library. Unless noted, calls come from the whole dose curve; as a rule, active = well fitted curve in the direction sought with a large enough effect; inconclusive = small, poorly fitted or top-dose-only effect, or another doubt; inactive = no such curve, though single readings can be large; an effect the other way counts as inactive or inconclusive.

SMILES	TRPV1 potentiator	AT treatment	PTAP TSG101 blk	ASM inhibitor	TRPV1 ag
O=C(Nc1ccccc1)N1CCN(c2ccccc2)CC1	x	x	1.0%	6.2%	x
CCc1ccc(NC(=O)c2ccc3ncsc3c2)cc1	-2.8	1.9%	x	x	85.7*
N#Cc1nc(COc2ccccc2F)oc1NCc1ccc(F)cc1	x	31.6µM*	0.7%	-0.2%	x
COCCCNC(=O)c1ccc2c(=O)n(CC3CCCO3)c(=S)[nH]c2c1 (stereo not drawn)	-9.4	-6.0%	-7.0%	5.5%	1.5
COc1ccc(C2c3ccc4ccccc4c3Oc3ncn(CCCO)c(=N)c32)cc1OC (stereo not drawn)	4.2	39.8µM*	-10.4%	-5.6%	-0.1
O=C(Nc1ccccc1)Nc1cccc(C(F)(F)F)c1	-8.7	8.3%	-3.4%	-3.0%	u
CCC(C)Sc1ccc(-c2nc3cnccn3c2NC2CCCCC2)cc1 (stereo not drawn)	25.8	22.4µM*	x	i	13.9
O=C(O)c1ccc2c(c1)C(=O)N([C@H](Cc1ccc(C(F)(F)F)cc1)C(=O)O)C2=O	x	11.1%	x	x	x
Nc1c(C(=O)c2ccccc2)sc2nsc(SCCN3CCOCC3)c12	-5.3	-4.0%	3.2%	-24.4%	105.7*
O=C(Nc1nccs1)c1ccc(NC(=O)C2CC=CCC2C(=O)O)cc1 (stereo not drawn)	3.7	-2.8%	-6.2%	-1.5%	-1.2
O=C(NCc1ccccn1)c1cc2ccccn2n1	x	14.8%	-3.3%	-1.2%	x
CC(C)(C)c1ccc(C(=O)NNC(=O)C2CCCCC2)cc1	-16.9	-4.4%	-4.3%	-0.5%	90.4*
Fc1cccc(CNc2ncnc3ccc(-c4ccoc4)cc23)c1	x	3.6%	x	x	x
Cc1ccc(N2CCN(C(=O)Nc3cccc([N+](=O)[O-])c3)CC2C)cc1 (stereo not drawn)	1.0	-3.7%	-1.8%	-1.2%	82.9*
Cc1nc2sc(C(N)=O)c(N)c2c2c1CCCC2	-12.5	8.91µM*	-0.5%	i	-3.1
CC(C)NC(=O)c1ccc2c(=O)n(CC3CCCO3)c(=S)[nH]c2c1 (stereo not drawn)	143.4*	2.9%	-1.2%	9.6%	-8.5
O=C(NCCc1cccs1)C1CC(c2cccc(F)c2)=NO1 (stereo not drawn)	-6.4	39.8µM*	-6.5%	-0.9%	-0.4
Cc1ccc2nc(-c3ccc(-c4cccc(Cl)c4)cc3)c(NCc3ccccc3)n2c1	24.9	25.1µM*	-5.5%	240.9%	u
Cc1cc(C)n(-c2n[nH]c(=O)c3ccccc23)n1	2.3	17.8µM*	-3.9%	-0.1%	0.5
Cc1cccc(Cn2c(NCCO)nc3c2c(=O)n(C)c(=O)n3C)c1	x	31.6µM*	1.0%	0.8%	x
Cc1ccc(-c2nc3ccccn3c2NCc2ccc3c(c2)OCO3)cc1	19.2	5.9%	-0.8%	205.8%	2.2
O=C(N1CCOCC1)N1CCN(c2ccccc2)CC1	-15.9	-1.9%	0.0%	2.1%	u
CCC(C)Sc1ccc(-c2nc3cc(C)ccn3c2NC2CCCCC2)cc1 (stereo not drawn)	x	u	6.0%	397.3%	x
CCn1cc(C(=O)NCCc2ccccc2)c(=O)c2cc(S(=O)(=O)N3CCCC3)ccc21	0.1	-3.6%	-3.0%	-9.7%	96.4*
CCOc1ccc(NC(=O)c2ccc(S(=O)(=O)N(C)C)cc2)cc1	-3.8	7.9%	-2.4%	-5.4%	u
SMILES	TRPV1 potentiator	AT treatment	PTAP TSG101 blk	ASM inhibitor	TRPV1 ag
CCCCNc1c(-c2cccc(-c3ccc(OC)cc3)c2)nc2cc(C)ccn12	x	u	-4.3%	212.0%	x
COc1ccc(C(=O)N(Cc2ccco2)Cc2cccs2)cc1	-1.1	x	x	x	13.6
COc1ccc(-c2oc3cccnc3c2/C=C/c2ccc(OC)c(OC)c2)cc1	-7.0	28.2µM*	-0.1%	i	7.3
CCCCNc1c(-c2cccc(-c3ccc(OC)cc3)c2)nc2ccc(C)cn12	-0.3	35.5µM*	-3.3%	411.9%	u
O=C(NCc1cccnc1)c1ccc(-c2ccc(Cl)cc2)o1	-16.7	1.2%[11.5 µM]	-4.1%	6.4%	85.5*
O=C(Nc1ccccc1C(=O)N/N=C/c1ccco1)c1ccc(F)cc1	1.8	-5.1%	-1.7%	-4.4%	28.7
O=C(CNC(=O)c1ccc2c(c1)OCCO2)N/N=C/c1ccc([N+](=O)[O-])cc1	21.8	-0.8%	-2.0%	-3.9%	-3.7
O=C(Nc1cccc([N+](=O)[O-])c1)N1CCN(c2ccccc2)CC1	-16.9	0.7%	-6.0%	-0.2%	100.4*
COc1ccc([C@]23Cc4cc(C#N)ccc4C(O2)C2=C(CC4(CCCCC4)OC2=O)O3)cc1	i	12.8%[11.5 µM]	x	x	i
CC(=O)OC(C=C(C)C)C/C(C)=C/COc1c2ccoc2cc2oc(=O)ccc12 (stereo not drawn)	x	x	-5.9%	20.4%	x
COc1ccc(F)cc1C(=O)C1CCCN(C(=O)c2ocnc2C)C1 (stereo not drawn)	-7.2	8.0%	-1.5%	2.4%	1.7
O=C(NCCc1nc2ccccc2n1CCOc1ccc(Cl)cc1)C1CCCCC1	-8.7	x	x	x	7.3
Cc1ccc(C)c(OCCn2c(CCNC(=O)C3CCCCC3)nc3ccccc32)c1	-22.2	x	x	x	2.2
CN(C)S(=O)(=O)c1cccc(NC(=O)c2ccc3nccnc3c2)c1	-4.7	15.8µM*	-3.5%	1.3%	8.3
CCC12CN(C(=O)c3ccc([N+](=O)[O-])cc3)CC(CC)(CN(C(=O)c3ccc([N+](=O)[O-])cc3)C1)C2=O	4.8	7.08µM*	-0.5%	-0.7%	5.0
Cc1c(C(=O)Nc2ccncc2)sc2nc(-c3ccccc3)cn12	-23.0	11.3%	-2.7%	-6.8%	90.4*
O=C(O)c1ccc2c(c1)C(=O)N([C@H](Cc1c3ccccc3cc3ccccc13)C(=O)O)C2=O	x	7.2%	x	x	x
CCc1ccc(NC(=O)CNCc2ccc(OC)c(OC)c2)cc1	-16.7	0.708µM*	-4.9%	-3.2%	85.0*
CN(C)S(=O)(=O)c1ccc(NC(=O)c2ccc3ncsc3c2)cc1	-21.1	1.5%	-5.2%	-0.1%	80.1*
O=C(NCc1cccnc1)c1ccc(-c2cc(Cl)ccc2Cl)o1	-10.9	-2.1%	-4.4%	-0.8%	u
COC(=O)c1ccc(C(=O)OC)c(NC(=S)N2CCOCC2)c1	-1.3	-0.1%	-1.2%	96.6%	4.6
O=C(Nc1ccc(Br)cc1)c1cc2ccccn2n1	-26.0	4.5%	-5.4%	0.5%	84.8*
CN1CCSc2ccc(C(=O)Nc3cccc(F)c3)cc21	19.6	12.2%	-4.7%	421.0%	u
COc1ccc(C(=O)Nc2ccc3ncccc3c2)cc1	-17.6	-3.6%	0.1%	2.2%	90.7*
Cc1ccccc1NS(=O)(=O)c1ccc2[nH]cc(C(=O)NCCc3ccccc3)c(=O)c2c1	15.7	-17.1%	x	x	0.1
CC(C)[C@H](N)c1nnc(SCc2ccc(Cl)cc2)o1	-24.2	0.0%	-4.8%	-0.3%	11.3
O=C(N1CCOCC1)N1CCN(c2ccccc2F)CC1	-9.0	-4.2%	0.0%	-0.8%	83.5*
Cc1cc2c(s1)c1c(C)nn(Cc3ccc(F)cc3)c(=O)c1n2C	x	3.6%	x	x	x
CCC(C)N1CCCCC1C(=O)Nc1c(C)cc(C)cc1C (stereo not drawn)	29.6	-3.8%	-7.0%	2.5%	0.0

High-throughput results (PubChem BioAssay)
